# Test system: RXRa DBDmut IVT, anti-RXR (DBD mutation: RXRa K156A/R161A, NR concentration 90 nM)
# Assay: PBM binding z-score (relative to random genomic background probes); higher = stronger binding; sequences stand for … in GC…GCGATTGACAGCGTAGAATGAAGG
# Procedure, shortened: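 On custom Agilent 4×180K arrays, double-stranded probes with 34-nt variable regions carried direct-repeat seeds, single-nucleotide variants, half-site ablations or random human genomic background. Ligand-free nuclear receptor dimers were applied for 1 h, and binding was read with antibodies against each partner (one per run). Binding z-scores come from regression-normalized fluorescence, with the random background probes as reference.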
row,Sequence,PBM binding z-score
1,ATCGAAAGGACGAAGGTGAGTATACCCACCCGAA,-0.397
2,ATCTTTAGGTAACAAGTTCAGTGAAAGAGAGGAC,1.65
3,CGTACTGGGCCATTCAGAGGTCATTGATCATATG,1.64
4,CGTCCAAGGTCAAAGATCAGTGAAGAGATGACGG,3.73
5,CGTGCTAGGTCAATGGTCAGCTAAAGCAGCTCGC,1.67
6,TAGCCTAGGTCATTGGGCCAGAATAGTACGCATC,1.58
7,TCGAGTAGGTTAGGGGCATGCAGAATGGCGTCGA,0.22
8,TGTCAAAGTTCAAAGGTAACGTGAGTATCCACAC,4.32
9,AGAATCAGGTTATACGTAGATCAGGGAAGAAAGT,0.474
10,CCTATTGGGCCATTCAGAGGTCATTGATCATATG,1.48
11,ACAGACAGGTGAGTGAAGGTAACTCCGCTGGACG,-0.475
12,CCGACTGGGGCATAATGTTACCATAAGCCAGCCC,-0.127
13,TAGCCTAGGACATTGGGCCAGTATAGTACGCATC,-0.671
14,CGAACTAGGTTATTGACAGGACAGTGAATAGTAA,0.59
15,TCTGCTAGGTTAACGATGGTCAGCTAATCTGCTA,0.00765
16,CCTGCTAGGTCAATGGTCAGCTACAGCAGCTCGC,1.74
17,CGTCCAAGGTTAGCAGGTCAGTGAAAGCGACGTG,0.446
18,GGAACGAGGGCAAATTTGATAGCATCTGTCGACG,2.41
19,AGCTCTAGGTAACAAGTTCAGTGAAAGAGAGGAC,0.916
20,GATCCAGGGTCAAGGCCAGAGTACGCGTATTGAT,2.45

row,Sequence,PBM binding z-score
1,ATCTCTAGGTAAGTCTCAGTTCAGTGAAGAACGC,0.813
2,CAGCCTAGGTCTGGGCCAGTATAGGAGGAACGTT,-1
3,GCGACTGGGGCATCAGCATGTTACCATAACTTAA,0.363
4,GGTTACGGGTCAAAGGTTATAGCATGAATAGAAT,1.89
5,CCGACTGGGGCAAAGGTTACTATACTCAGTACGA,0.148
6,CGTCCAAGGTCTGCAGGTCAGTGAAAGCGACGTG,0.0779
7,TATACAGGGTCAACGGCCAGAGTACGAATGTCGA,2.75
8,ACAGACAGGAGATGAAGGTAACTCAGGCTATCAT,-0.203
9,CCTTCCGGGTCACTGACAGGTTATAGCATTTGGA,1.53
10,CCTACCGGGCCAAGGTCATTGATCAGTCAAAGCA,0.804
11,CGTCCAAGGTCACTGCTAGGTCAGTGAAAGCATT,3.66
12,TCGAGTAGGTTAGTCGGGGCATTCACCCAACATA,0.343
13,ATCTCTAGGTGAGACTCAGTTCAGTGAAGAACGC,0.062
14,CGTCCAAGTTCAAGGTCAGTGAAAGAGACTCGAA,4.51
15,CTCGAAAGATCGGTTGAGGTGAGTATACGGATAA,-0.15
16,CAAACTAGGTCACGAAAGGTCATAGTCGAATGAC,2.64
17,ACTAGCAGGCCAATTTTGGGTCACTCAAACAAAG,-0.264
18,CAGCCCAGGTCAGGGCCAGTATAGGAGGAACGTT,-0.41
19,ATCGAAAGGTCGCGAGGTGAGTATACAGAAAGGC,0.903
20,CCAGACAGGTGTAAGGTAACTCAGTCTGGTACGC,0.0922
